PubChem BioAssay (NCI)
About 83,000 compounds went through this panel and 20% of them were active in at least one assay; those are over-represented in the sample as a whole.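 Method: cells in 96-well plates; compound added at one concentration; 48 h incubation; percent growth measured; values under 10 scored active.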 Values without a mark were called inactive. Active and inactive are the calls of the source.

What follows are compounds tested on HT29 colon (assay: NCI-60 one-dose screen, 48 h (100 = growth as untreated, 0 = no growth, -100 = all killed)). Conditions: 10 µM unless noted.
With `COc1cc(C2CC(=O)Nc3c2cc(Br)c2ccccc32)cc(Br)c1OC` (centres undefined) the growth was 6.78% (active). Compound `CCOC(=O)c1ccccc1OC(=O)NNc1ccccc1` has a growth of 109%. `C=CC1=C(C(=O)O)N2C(=O)[C@@H](NC(=O)/C(=N\O)c3csc(N)n3)[C@H]2SC1` (stereo in doubt) showed a growth of 104%. In the case of `CN1CCN(CC(=O)Nc2nc3c(s2)Nc2cc(Cl)c(Cl)cc2NC3=O)CC1`, the growth is reported as 99.1%. Work on `N=c1ccn2c(n1)O[C@@H]1[C@@H](O)[C@H](CO)O[C@@H]12` yielded a growth of 54.2%. For `CCCc1cc(=O)n2c(C(=O)Nc3ccccc3OC)c(C(=O)Nc3ccc(F)cc3)sc2n1`, the growth was 38.2% [30 µM]. `COc1ccc(-c2cn(-c3ccccc3)c(-c3ccccc3)n2)cc1OC` was tested, and the growth was 19.4%. In the case of `CC(c1cc(Cl)ccc1O)c1cc(Cl)ccc1O`, the growth is reported as 2.77% (active). With `COc1c(O)cc2oc3cc(O)c(CC=C(C)C)c(O)c3c(=O)c2c1C/C=C(\C)CCC=C(C)C` the growth was 26.7%. `CC[C@@H]1OC(=O)[C@H](C)[C@@H](O[C@H]2C[C@@](C)(OC)[C@@H](O)[C@H](C)O2)[C@H](C)[C@@H](O[C@@H]2O[C@H](C)C[C@H](N(C)C)[C@H]2O)[C@](C)(O)C[C@@H](C)[C@@H]2N[C@@H](COCCOC)O[C@H]([C@H]2C)[C@]1(C)O` showed a growth of 103%. For `Cc1cc(C)c(OC(=O)CSc2nc3ccccc3c(=O)n2CCc2ccccc2)cc1C`, the growth was 99.5%. Work on `O=C1Cc2cc(CCn3cncn3)c(Cl)cc2N1` yielded a growth of 97.1%. In the case of `COc1cccc(/C=C2\COc3ccc(O)c(O)c3C2=O)c1OC`, the growth is reported as 21.6%. Work on `CCC1=C(c2ccc(OC)cc2)C(C)Oc2cc(OC(C)=O)ccc21` (centres undefined) yielded a growth of 102%. With `Cc1ccc(C=C2C(Cl)=C(Cl)C(Cl)=C2Cl)cc1` the growth was 8.19% (active). With `C/C(=C\CCc1ccoc1)CC/C=C(\C)CCCN1CCC(CO)CC1` the growth was 6.48% (active). In the case of `CCCCCCC/C(=N\N=C(N)N)c1ccc(O)cc1`, the growth is reported as 3.57% (active). With `C=CCCCCCCCCC(=O)[O][Sn]([CH2]CCC)([CH2]CCC)[CH2]CCC` the growth was -76.3% (active). In the case of `CCOc1cccc(C2CC(=O)Nc3cc4c(cc32)OCO4)c1` (centres undefined), the growth is reported as 89.1%. `Cc1nc2cc(NC(=O)CN3CCN(CCN4C(=O)c5cccc6cccc(c56)C4=O)CC3)ccc2s1` showed a growth of 33.6%. `OCCOc1c(Cl)cc(Cl)cc1Cl` showed a growth of 110%. For `Nc1c2ccccc2nc2ccccc12` (tested in a mixture with another compound), the growth was 0.0152% (active). `CCOc1nc(-c2ccccc2)cc2c(O)c(C(=O)n3nc(C)cc3C)[nH]c(=O)c12` gave a growth of 104%. `Nc1cc(Cl)c(S(N)(=O)=O)cc1S(N)(=O)=O` was tested, and the growth was 122%. Work on `CCCCCCCC/C=C\CCCCCCCCOc1ccccc1CC(=O)NCC[N+]1(C)CCCC1` yielded a growth of 18%. `O=C(Nc1nc2ccccc2s1)c1cc(-c2ccc(F)cc2)n2nc(-c3ccccc3)cc2n1` was tested, and the growth was 74.5%. Work on `CCCCn1c(Cc2ccc(Cl)cc2)nc2cc(OC)c(OC)cc2c1=O` yielded a growth of 107%. In the case of `C=C1c2c(C)nn(-c3ccc(C#CCOC4OC(CO)C(O)C(O)C4O)cc3)c2N(C)C23C[C@H]1C1(C)c4c(C)nn(-c5ccc(C#CCOC6OC(CO)C(O)C(O)C6O)cc5)c4N(C)C(C)(C[C@H]12)C3` (some centres undefined), the growth is reported as 8.04% (active). `O=C1OC(c2ccc(-c3ccccc3)cc2)=C/C1=C/c1cccs1` showed a growth of 125%. In the case of `CO[C@H]1CC(O[C@@H]2/C(C)=C/C[C@@H]3C[C@@H](C[C@]4(CC[C@H](C)[C@@H](C5CCCCC5)O4)O3)OC(=O)[C@@H]3C=C(C)/C(=N/O)[C@H]4OC/C(=C\C=C\[C@@H]2C)[C@]43O)O[C@@H](C)C1O` (some centres undefined), the growth is reported as -70.9% (active). For `COc1cc2c(cc1OC)C1CCN3C(=O)CCC3N1CC2` (centres undefined), the growth was 109%. In the case of `COC1CC2CCC(C)C(O)(O2)C(=O)C(=O)N2CCCCC2C(=O)OC(C(C)CC2CCC(O)C(OC)C2)CC(=O)C(C)C=C(C)C(O)C(OC)C(=O)C(C)CC(C)/C=C/C=C/C=C1C` (centres undefined), the growth is reported as 43.7%. In the case of `Cc1cc(N2CCOCC2)nc(N2CCOCC2)n1`, the growth is reported as 103%. Work on `NNC(=O)C1CC2c3ccccc3C1c1ccccc12` (centres undefined) yielded a growth of 104%. For `CN(C)c1ccc2[nH]c3c(C(N)=O)cc(=O)c(=O)c=3oc2c1`, the growth was 127%. In the case of `CCC[C@H](N[C@@H](C)C(=O)N1[C@H](C(=O)O)C[C@@H]2CCCC[C@@H]21)C(=O)OCC`, the growth is reported as 100%. In the case of `O=C(/C(=C/c1cccc([N+](=O)[O-])c1)c1ccccc1)c1ccccc1`, the growth is reported as 52.7%.

These compounds were tested on SNB-75 CNS in the same assay as above. Conditions: 10 µM unless noted.
With `COc1cc(C2CC(=O)Nc3c2cc(Br)c2ccccc32)cc(Br)c1OC` (centres undefined) the growth was -42.7% (active). Work on `CCOC(=O)c1ccccc1OC(=O)NNc1ccccc1` yielded a growth of 78.9%. In the case of `C=CC1=C(C(=O)O)N2C(=O)[C@@H](NC(=O)/C(=N\O)c3csc(N)n3)[C@H]2SC1` (stereo in doubt), the growth is reported as 92.4%. `CN1CCN(CC(=O)Nc2nc3c(s2)Nc2cc(Cl)c(Cl)cc2NC3=O)CC1` showed a growth of 96.3%. For `N=c1ccn2c(n1)O[C@@H]1[C@@H](O)[C@H](CO)O[C@@H]12`, the growth was 82.8%. With `CCCc1cc(=O)n2c(C(=O)Nc3ccccc3OC)c(C(=O)Nc3ccc(F)cc3)sc2n1` the growth was 12.8% [30 µM]. `COc1ccc(-c2cn(-c3ccccc3)c(-c3ccccc3)n2)cc1OC` showed a growth of 95.9%. In the case of `CC(c1cc(Cl)ccc1O)c1cc(Cl)ccc1O`, the growth is reported as 35.8%. For `COc1c(O)cc2oc3cc(O)c(CC=C(C)C)c(O)c3c(=O)c2c1C/C=C(\C)CCC=C(C)C`, the growth was 84.6%. In the case of `CC[C@@H]1OC(=O)[C@H](C)[C@@H](O[C@H]2C[C@@](C)(OC)[C@@H](O)[C@H](C)O2)[C@H](C)[C@@H](O[C@@H]2O[C@H](C)C[C@H](N(C)C)[C@H]2O)[C@](C)(O)C[C@@H](C)[C@@H]2N[C@@H](COCCOC)O[C@H]([C@H]2C)[C@]1(C)O`, the growth is reported as 77.4%. Compound `Cc1cc(C)c(OC(=O)CSc2nc3ccccc3c(=O)n2CCc2ccccc2)cc1C` has a growth of 88.1%. For `O=C1Cc2cc(CCn3cncn3)c(Cl)cc2N1`, the growth was 63.6%. For `COc1cccc(/C=C2\COc3ccc(O)c(O)c3C2=O)c1OC`, the growth was 21.8%. `CCC1=C(c2ccc(OC)cc2)C(C)Oc2cc(OC(C)=O)ccc21` (centres undefined) gave a growth of 71.9%. With `Cc1ccc(C=C2C(Cl)=C(Cl)C(Cl)=C2Cl)cc1` the growth was -11.6% (active). `C/C(=C\CCc1ccoc1)CC/C=C(\C)CCCN1CCC(CO)CC1` was tested, and the growth was 36.4%. `CCCCCCC/C(=N\N=C(N)N)c1ccc(O)cc1` was tested, and the growth was 81.6%. For `C=CCCCCCCCCC(=O)[O][Sn]([CH2]CCC)([CH2]CCC)[CH2]CCC`, the growth was -98.2% (active). For `CCOc1cccc(C2CC(=O)Nc3cc4c(cc32)OCO4)c1` (centres undefined), the growth was 104%. `Cc1nc2cc(NC(=O)CN3CCN(CCN4C(=O)c5cccc6cccc(c56)C4=O)CC3)ccc2s1` gave a growth of 57.1%. In the case of `OCCOc1c(Cl)cc(Cl)cc1Cl`, the growth is reported as 62.2%. `Nc1c2ccccc2nc2ccccc12` (tested in a mixture with another compound) showed a growth of 31.9%. In the case of `CCOc1nc(-c2ccccc2)cc2c(O)c(C(=O)n3nc(C)cc3C)[nH]c(=O)c12`, the growth is reported as 94.4%. `Nc1cc(Cl)c(S(N)(=O)=O)cc1S(N)(=O)=O` was tested, and the growth was 86.7%. `CCCCCCCC/C=C\CCCCCCCCOc1ccccc1CC(=O)NCC[N+]1(C)CCCC1` gave a growth of 79%. `O=C(Nc1nc2ccccc2s1)c1cc(-c2ccc(F)cc2)n2nc(-c3ccccc3)cc2n1` was tested, and the growth was 38.4%. Compound `CCCCn1c(Cc2ccc(Cl)cc2)nc2cc(OC)c(OC)cc2c1=O` has a growth of 104%. In the case of `C=C1c2c(C)nn(-c3ccc(C#CCOC4OC(CO)C(O)C(O)C4O)cc3)c2N(C)C23C[C@H]1C1(C)c4c(C)nn(-c5ccc(C#CCOC6OC(CO)C(O)C(O)C6O)cc5)c4N(C)C(C)(C[C@H]12)C3` (some centres undefined), the growth is reported as 6.04% (active). `O=C1OC(c2ccc(-c3ccccc3)cc2)=C/C1=C/c1cccs1` gave a growth of 95.7%. With `CO[C@H]1CC(O[C@@H]2/C(C)=C/C[C@@H]3C[C@@H](C[C@]4(CC[C@H](C)[C@@H](C5CCCCC5)O4)O3)OC(=O)[C@@H]3C=C(C)/C(=N/O)[C@H]4OC/C(=C\C=C\[C@@H]2C)[C@]43O)O[C@@H](C)C1O` (some centres undefined) the growth was -90.4% (active). `COc1cc2c(cc1OC)C1CCN3C(=O)CCC3N1CC2` (centres undefined) showed a growth of 105%. Work on `COC1CC2CCC(C)C(O)(O2)C(=O)C(=O)N2CCCCC2C(=O)OC(C(C)CC2CCC(O)C(OC)C2)CC(=O)C(C)C=C(C)C(O)C(OC)C(=O)C(C)CC(C)/C=C/C=C/C=C1C` (centres undefined) yielded a growth of 13.5%. For `Cc1cc(N2CCOCC2)nc(N2CCOCC2)n1`, the growth was 94.4%. In the case of `NNC(=O)C1CC2c3ccccc3C1c1ccccc12` (centres undefined), the growth is reported as 90.8%. With `CN(C)c1ccc2[nH]c3c(C(N)=O)cc(=O)c(=O)c=3oc2c1` the growth was 52.7%. `CCC[C@H](N[C@@H](C)C(=O)N1[C@H](C(=O)O)C[C@@H]2CCCC[C@@H]21)C(=O)OCC` showed a growth of 112%. Work on `O=C(/C(=C/c1cccc([N+](=O)[O-])c1)c1ccccc1)c1ccccc1` yielded a growth of 56.8%.
